Measured values as given in PubChem BioAssay AID1159580 (chemical genetic matrix, 2015).
Values joined by “and” are separate entries in the source; they are usually repeats but may differ in a detail not shown here. Identical values can stand only once. Hit rate of the full screen: of about 5,500 compounds, about 2,000 (36%) were called active. Roughly 18% stayed inconclusive and do not appear here. No stated cut-off is given here; in the data, active means normalized growth mostly below about 0.91 (no sharp cut-off); inconclusive means no clear call, values can overlap the other calls; inactive means mostly above about 0.92. This is one part of the list.

Assay: chemical genetic growth profiling, strain panel (AID 1159580);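 further: tested at 20 µM; growth read once vehicle control cultures reached saturation at 30 °C; 1 = growth at the plate median or of vehicle wells; lower values mean less growth of the strain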
Details: S. cerevisiae deletion strains, growth OD

Measured: normalized growth

C/C=C(\C)C(=O)O[C@@H]1c2c(ccc3ccc(=O)oc23)OC(C)(C)[C@@H]1OC(C)=O
inactive: locus YAL013W, strain DEP1, active compounds read low 1.01 | locus YAL021C, strain ccr4, active compounds read low 1.01 | locus YAL026C, strain drs2, active compounds read low 0.989 | locus YAL030W, strain snc1, active compounds read low 0.996 | locus YBL061C, strain skt5, active compounds read low 0.994 | locus YBR009C, strain hhf1, active compounds read low 1.03 | locus YBR021W, strain FUR4, active compounds read low 1.03 | locus YBR023C, strain chs3, active compounds read low 0.987 | locus YBR171W, strain sec66, active compounds read low 0.98 | locus YBR229C, strain ROT2, active compounds read low 0.995 | locus YBR231C, strain swc5, active compounds read low 1 | locus YBR279W, strain paf1, active compounds read low 1.01 | locus YCL011C, strain gbp2, active compounds read low 1.01 | locus YCL016C, strain dcc1, active compounds read low 0.993 | locus YCL029C, strain bik1, active compounds read low 1.03 | locus YCL061C, strain MRC1, active compounds read low 0.985 | locus YCL069W, strain vba3, active compounds read low 1.01 | locus YCR088W, strain abp1, active compounds read low 0.996 | locus YDL005C, strain med2, active compounds read low 0.981 | locus YDL035C, strain GPR1, active compounds read low 0.995 | locus YDL040C, strain nat1, active compounds read low 0.998 | locus YDL074C, strain BRE1, active compounds read low 1 | locus YDL101C, strain DUN1, active compounds read low 1.01 | locus YDL134C, strain PPH21, active compounds read low 0.974 | locus YDL185W, strain tfp1, active compounds read low 1.02 | locus YDL192W, strain arf1, active compounds read low 0.992 | locus YDR001C, strain nth1, active compounds read low 1.01 | locus YDR069C, strain doa4, active compounds read low 1 | locus YDR101C, strain arx1, active compounds read low 1.03 | locus YDR150W, strain NUM1, active compounds read low 0.997 | locus YDR159W, strain sac3, active compounds read low 0.989 | locus YDR162C, strain NBP2, active compounds read low 0.983 | locus YDR195W, strain ref2 1.06 | locus YDR297W, strain sur2, active compounds read low 0.995 | locus YDR318W, strain mcm21, active compounds read low 0.974 | locus YDR334W, strain swr1, active compounds read low 1 | locus YDR335W, strain msn5, active compounds read low 1.02 | locus YDR388W, active compounds read low 1 | locus YDR392W, strain spt3, active compounds read low 0.762 | locus YDR502C, strain sam2, active compounds read low 0.991 | locus YEL003W, strain gim4, active compounds read low 1.01 | locus YEL037C, strain rad23, active compounds read low 1.01 | locus YEL061C, strain CIN8 (second series), active compounds read low 1 | locus YEL061C, strain CIN8, active compounds read low 0.991 | locus YER015W, strain faa2, active compounds read low 1.01 | locus YER016W, strain bim1, active compounds read low 0.993 | locus YER110C, active compounds read low 1.01 | locus YER111C, strain swi4, active compounds read low 0.994 | locus YER155C, strain BEM2 (second series), active compounds read low 1.03 | locus YER155C, strain BEM2, active compounds read low 1.01 | locus YER167W, strain BCK2, active compounds read low 0.997 | locus YFR010W, strain ubp6, active compounds read low 1.02 | locus YGL078C, strain dbp3, active compounds read low 1 | locus YGL086W, strain mad1, active compounds read low 1.05 | locus YGL167C, strain pmr1, active compounds read low 0.984 | locus YGL173C, strain kem1, active compounds read low 0.991 | locus YGL227W, strain vid30, active compounds read low 0.991 | locus YGL240W, strain doc1, active compounds read low 0.985 | locus YGL248W, strain PDE1, active compounds read low 0.993 | locus YGL253W, strain hxk2, active compounds read low 0.963 | locus YGR078C, strain PAC10, active compounds read low 1 | locus YGR135W, strain pre9, active compounds read low 0.987 | locus YGR252W, strain gcn5, active compounds read low 1 | locus YHR013C, strain ard1, active compounds read low 0.971 | locus YHR027C, strain rpn1, active compounds read low 1 | locus YHR030C, strain SLT2, active compounds read low 0.996 and 0.998 | locus YHR079C, strain IRE1 (second series), active compounds read low 0.998 | locus YHR079C, strain IRE1, active compounds read low 1.01 | locus YHR094C, strain hxt1, active compounds read low 1 | locus YHR129C, strain ARP1, active compounds read low 1 | locus YHR142W, strain chs7, active compounds read low 0.987 | locus YHR200W, strain rpn10, active compounds read low 1.02 | locus YIL066C, strain RNR3, active compounds read low 0.992 | locus YIL073C, strain SPO22, active compounds read low 0.989 | locus YIL125W, strain kgd1, active compounds read low 1.01 | locus YIR030C, strain dcg1, active compounds read low 0.994 | locus YJL092W, strain hpr5, active compounds read low 0.99 | locus YJL095W, strain BCK1 (second series), active compounds read low 0.994 | locus YJL095W, strain BCK1, active compounds read low 0.956 and 1.05 | locus YJL115W, strain asf1, active compounds read low 0.995 | locus YJL129C, strain trk1, active compounds read low 0.953 | locus YJL134W, strain LCB3, active compounds read low 0.996 | locus YJL154C, strain vps35, active compounds read low 1.01 | locus YJL164C, strain tpk1, active compounds read low 1 | locus YJL166W, strain qcr8, active compounds read low 0.968 | locus YJL168C, strain set2, active compounds read low 1.01 | locus YJL187C, strain SWE1 (second series), active compounds read low 1 | locus YJL187C, strain SWE1, active compounds read low 0.991
active: locus YDR137W, strain rgp1, active compounds read low 0.842
